Experimental data: PubChem BioAssay AID1570 (National Center for Advancing Translational Sciences (NCATS), 2009)
“And” between values parts separate entries of the source, which are not always exact repeats. Equal entries are not always repeated. Results filed as inconclusive are left out. The source made the active and inactive calls. The call rests on the fitted dose curve; in most records, active means well fitted inhibition curve with a large enough effect; inconclusive means small, poorly fitted or top-dose-only effect, or effect the other way; inactive means flat fitted curve, though single readings scatter.

Molecular target: Thyroid hormone receptor beta (Homo sapiens) (UniProt P10828)
Sequence (P10828 whole entry, looked up): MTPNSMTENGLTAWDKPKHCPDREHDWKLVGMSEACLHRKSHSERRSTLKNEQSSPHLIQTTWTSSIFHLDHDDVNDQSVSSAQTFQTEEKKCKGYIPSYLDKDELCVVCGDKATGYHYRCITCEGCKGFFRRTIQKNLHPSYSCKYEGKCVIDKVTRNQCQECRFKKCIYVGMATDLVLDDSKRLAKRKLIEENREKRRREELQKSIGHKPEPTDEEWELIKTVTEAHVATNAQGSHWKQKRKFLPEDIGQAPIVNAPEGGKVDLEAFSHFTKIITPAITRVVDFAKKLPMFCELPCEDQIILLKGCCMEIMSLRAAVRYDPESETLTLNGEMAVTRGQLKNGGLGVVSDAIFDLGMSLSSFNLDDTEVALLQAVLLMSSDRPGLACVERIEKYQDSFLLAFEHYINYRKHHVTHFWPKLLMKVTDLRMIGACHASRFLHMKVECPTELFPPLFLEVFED
Experiment: Concentration Response Confirmation Assay for Inhibitors of the Interaction of Thyroid Hormone Receptor and Steroid Receptor Coregulator 2, Fluorescein Fluoroprobe
Conditions: TRbeta LBD / fluorescein-SRC2 peptide, fluorescence polarization, 5 h; series mostly up to 92.2 µM; activity, negative = inhibition: at the top concentration
Description: NIH Molecular Libraries Probe Production Network [MLPCN] NIH Chemical Genomics Center [NCGC] MLPCN Grant: DK058080 Assay Provider: R. Kip Guy, St. Jude Children's Research Hospital NCGC Assay Overview: Thyroid receptor (TR) regulates many homeostatic processes including basal metabolism, cardiovascular function, body weight, and lipid trafficking. TR modulators are potential therapeutics for obesity and hyperlipidemias but current thyroid analogs have undesirable side effects, particularly cardiac stimulation. To identify inhibitors that specifically prevent the interaction of TR with the steroid receptor coregulator 2 (SRC2), a fluorescence polarization assay was screened (Arnold et al., 2006). This assay detects interaction of the ligand-binding domain of human TRbeta with a fluorescein labeled SRC2 peptide, corresponding to a 20 amino acid region of the nuclear receptor interaction domain. Small molecule inhibitors that block the interaction of TR and SRC2 are detected by a decrease in fluorescence polarization. This assay is a confirmation assay for AID 1469. Arnold, L. A.; Estebanez-Perpina, E.; Togashi, M.; Shelat, A.; Ocasio, C. A.; McReynolds, A. C.; Nguyen, P.; Baxter, J. D.; Fletterick, R. J.; Webb, P.; Guy, R. K. A high-throughput screening method to identify small molecule inhibitors of thyroid hormone receptor coactivator binding. Sci STKE 2006, p 13.
NCGC Assay Protocol Summary: Five uL/well 0.6 uM TRbeta and 20 nM SRC2 Fluorescein in protein buffer (20mM Tris hydrochloride, 100mM NaCl, 10% glycerol, 1mM EDTA, 0.01% NP-40, 1mM DTT, 1uM T3 and 5% DMSO) was dispensed into black solid 1536-well plates (Grenier) using a solenoid-based dispenser. Following transfer of 23 nL compound or DMSO vehicle by a pin tool, the plates were centrifuged 15 s at 1000 RPM and incubated 5 hr at ambient temperature. The plates were read by an Envision (Perkin Elmer) to detect fluorescence polarization of SRC2 Fluorescein (480 nm excitation and 535 nm emission). Data were normalized to unbound (all components except TRbeta) and bound SRC2 Fluorescein controls. In this assay, we provide % activity data for each concentration as well as potencies for the active compounds. Keywords: NIH Roadmap, MLPCN, MLI, MLSMR, qHTS, NCGC, qHTS, thyroid hormone receptor, steroid receptor coactivator, fluorescence polarization

Potency, active:
O=c1[nH]c(Nc2ccccc2)cc2ccccc12 25.1 µM
COc1ccc(-c2nc(CS(=O)CC(=O)NCc3ccccn3)c(C)o2)cc1 (stereo not given) 35.5 µM
CS(=O)(=O)c1ccc(C(=O)OCC(=O)NC(=O)C2CCCCC2)cc1[N+](=O)[O-] 5.01 µM
COc1ccccc1Nc1cc2ccccc2c(=O)[nH]1 35.5 µM
Cc1ccccc1Nc1cc2ccccc2c(=O)[nH]1 10 µM and 28.2 µM
CN1CCc2ccc3c4c2[C@]1(C)Cc1cccc(c1-4)OCO3 44.7 µM
C=CC(=O)OCCOc1ccccc1 50.1 µM
CCCCOc1ccc(C(=O)CCN2CCOCC2)cc1 3.55 µM
CCCCOc1ccc(C(=O)CCN2CCCCC2)cc1 2.51 µM
Cc1nc2ccccc2n2c(O)c(CC(=O)O)cc12 8.91 µM
CCOc1cc(C(c2c(C)[nH][nH]c2=O)c2c(C)[nH][nH]c2=O)ccc1OC(=O)c1cccc([N+](=O)[O-])c1 15.8 µM
O=C(O)/C=C/C(=O)Nc1ccc(SC(F)(F)C(F)(F)C(F)(F)F)cc1 4.47 µM

activity, negative = inhibition, inactive:
Cc1cccc(S(=O)(=O)c2cn(Cc3ccccc3)c3cc(N4CCC(C)CC4)c(F)cc3c2=O)c1 -4.12% [at 184 µM]
CN(C(=S)Nc1cccnc1)c1ccc(O)cc1 11%
Cc1cc2ccccc2n1CCNC(=O)C(C)Oc1ccccc1 (stereo not given) 7.35% [at 46.3 µM]
CCN(CC)S(=O)(=O)c1cccc(N=NC2=C(O)CCCC2=O)c1 -3.56% [at 0.0112 µM]
O=c1cc(C23CC4CC(CC(C4)C2)C3)[nH][nH]1 -7.96%
N/C(Cc1cccc2ccccc12)=N\OC(=O)c1cccs1 -6.32% [at 5.76 µM]
Cc1ccc2c(CC(=O)Nc3c(C(=O)c4ccc(F)cc4)oc4ccccc34)coc2c1C 22.5% [at 184 µM]
Cn1c(=O)[nH]c2nnc(-c3ccc(Cl)c(Cl)c3)nc2c1=O 1.24%
Cc1cc(N=Cc2c(O)ccc3ccccc23)no1 1.5% [at 0.0112 µM]
CC1(C)CC(=O)C(N=Nc2cccc(S(=O)(=O)N3CCOCC3)c2)=C(O)C1 10.4%
O=C(Nc1nc2ccc(Cl)cc2s1)c1ccc(N2CCCCC2)c([N+](=O)[O-])c1 -12.4%
Cc1nnc(SCC(=O)Nc2ccc(N(C)C)cc2)[nH]c1=O 6.74% [at 184 µM]
CC1=NN(Cc2ccccc2)C(=O)C1 -2.3%
Nc1cc(-c2ccncc2)c[nH]c1=O -4.86%
C=CCSc1nnc2n(-c3ccccc3OC)c(=O)c3c4c(sc3n12)CCC4 3.76% [at 46.3 µM]
CCN(C(=O)C1CCCN(c2ncnc3onc(-c4ccc(F)cc4)c23)C1)c1ccccc1 (stereo not given) 14.6% [at 184 µM]
CCc1ccc2c(c1)c1nc(C)sc1n2CC 5.24%
CCCc1cc(=O)[nH]c(=S)[nH]1 2.33%
Cc1cc(C)cc(OCC(=O)NCCc2nc3ccccc3[nH]2)c1 -14.2% [at 184 µM]
CCOC(=O)c1cnc2nc(NCc3ccc(OC)c(OC)c3)[nH]n2c1=O -7.79%
COc1cc(NC(C)CCCN)c2ncccc2c1 (stereo not given) -6.93% [at 184 µM]
Cc1nc2c3cc(F)ccc3n(Cc3ccccc3F)c2s1 -12.6% [at 46.3 µM]
Cc1ccc(OC(=S)Nc2ccc(O)cc2)cc1 4.07%
CC(=O)c1cccc(NC(=O)COC(=O)c2ccc(S(C)(=O)=O)c([N+](=O)[O-])c2)c1 -8.61% [at 11.6 µM]
Cn1c(CCN2CCCCC2)nc2cc(NS(=O)(=O)c3ccc(Cl)cc3)ccc21 -6.74% [at 0.0112 µM]
C/C(=C\C(=O)c1ccccc1)Nc1ccc(O)cc1 -2.06% [at 11.6 µM]
CCOc1cc(N2CCOCC2)c(OCC)cc1NC(C)C(=O)N1CCN(CC)CC1 (stereo not given) -2.81%
CN(CCO)c1nc(N)c2c(N)nc3c(c2c1C#N)CC(=O)N3C1CCCC1 -0.749% [at 11.6 µM]
